Screening results from PubChem BioAssay.
Many of the other results were omitted from the sample, so hits are more common in it than they were.
TDP-43 rescue: rescues yeast from TDP-43 toxicity; yeast TDP-43 toxicity rescue, BacTiter-Glo growth, 24 h; Potency, µM (series often up to 46.1 µM), most hits filed as activators; hit rate 0.45% among 45,000; active = well fitted activation curve with a large enough effect; also: 0% is about no effect; nearly all actives have a fitted effect of over 55% in size
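TDP-43-expressing yeast, pregrown in raffinose, seeded at OD600 0.02 in galactose medium with compound for 24 hr at 30 deg C. Growth read by BacTiter-Glo luminescence, so rescue of toxicity appears as activation.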
Active calls of the source: *. Potency is read from the fitted curve at half-maximal effect.

Screening CCOc1ccccc1C(=O)N(Cc1ccc(N(C)C)cc1)Cc1ccco1 returned TDP-43 rescue inactive.
For O=C(c1ccco1)c1cn(CC(=O)N2CCCc3ccccc32)c2ccccc12 the results were TDP-43 rescue 18µM*.
CCc1ccc(N(CC)C(=O)c2ccc3c(=O)n4c(nc3c2)CCCCC4)cc1 was read as TDP-43 rescue inactive.
Screening Cc1ccc(OCC(=O)N(Cc2ccc(Cl)cc2)Cc2ccco2)cc1C returned TDP-43 rescue inactive.
O=C(NC(=S)NNC(=O)[C@H]1C[C@@H]1c1ccccc1)c1cccc(F)c1 was read as TDP-43 rescue 13µM*.
CC(=O)c1ccc(NC(=O)CSc2nnc(-c3ccco3)o2)cc1 was read as TDP-43 rescue inactive.
For C/C(=N\Nc1ccc(C(=O)O)cc1)c1ccc2c(c1)Nc1ccccc1S2 the results were TDP-43 rescue 11µM*.
Cc1ccc(-n2nc(C)c3c(C)c(CCC(=O)NCc4ccccc4Cl)c(C)nc32)cc1 was read as TDP-43 rescue inactive.
CC(=O)Nc1ccc(NC(=O)CCc2c(C)nc3c(c(C)nn3-c3ccc(C)cc3)c2C)cc1 was read as TDP-43 rescue inactive.
`N#Cc1ccccc1Cn1c(=O)n(-c2ccc(F)c(Cl)c2)c(=O)c2sccc21` gave TDP-43 rescue inactive.
`COc1ccccc1-c1c(C)nn2c(C(F)(F)F)cc(-c3ccccc3)nc12` gave TDP-43 rescue inactive.
For COc1ccc(-c2onc(C)c2-c2cnn(-c3ccccc3)c2)c(O)c1C the results were TDP-43 rescue inactive.
Screening Cc1ccc2cc3cc(C(=O)N(C)c4ccccc4C)oc3nc2c1 returned TDP-43 rescue inactive.
`O=C(c1ccc2c(c1)N(Cc1ccc(F)cc1)C(=O)c1ccccc1S2(=O)=O)N1CCCCC1` gave TDP-43 rescue inactive.
For c1ccc(-c2cc3nc(NCc4cccs4)ccn3n2)cc1 the results were TDP-43 rescue inactive.
Screening CCCSc1ncc(Cl)c(C(=O)Nc2c(C(=O)Nc3ccc(C)cc3)oc3ccccc23)n1 returned TDP-43 rescue inactive.
`CN(CC1COc2ccccc2O1)C(=O)CSc1nncs1` (centres undefined) gave TDP-43 rescue inactive.
`O=C(Cn1c(=O)c2sccc2n(CC(=O)Nc2ccc(Cl)cc2Cl)c1=O)NCCc1ccccc1` gave TDP-43 rescue inactive.
Screening CCOC(=O)C(CC)n1nc(C)c2c(C)n(-c3ccc(C)cc3)nc2c1=O (centres undefined) returned TDP-43 rescue inactive.
For CCOC(=O)c1c(N)sc(N)c1C(=O)OCC the results were TDP-43 rescue inactive.
`CC(CN1CCOCC1)OC(=O)c1ccc(Br)cc1` (centres undefined) gave TDP-43 rescue 16µM*.
For O=C(NCC1CCCCC1)c1cccc([N+](=O)[O-])c1 the results were TDP-43 rescue inactive.
Screening COc1ccc(-n2nc(C(=O)NCC(=O)N3CCC(C)CC3)c3ccccc3c2=O)cc1Cl returned TDP-43 rescue 18µM*.
COc1ccc(C(CC(=O)Nc2ccc(C(C)=O)cc2)N2Cc3ccccc3C2=O)cc1 (centres undefined) was read as TDP-43 rescue inactive.
For Cc1cc(C)cc(NC(=O)CCCN2C(=O)COc3ccc(C)cc32)c1 the results were TDP-43 rescue inactive.
Screening CC1CN(c2oc(-c3ccco3)nc2C#N)CC(C)O1 (centres undefined) returned TDP-43 rescue inactive.
Screening O=C(Nc1cccc(S(=O)(=O)Nc2ccc(Cl)cc2)c1)c1cc2c(s1)CCCC2 returned TDP-43 rescue inactive.
COc1ccc(NC(=O)Cc2ccsc2)c(OC)c1 was read as TDP-43 rescue inactive.
COc1ccc(-c2onc(C)c2-c2ccc(C(=O)OC(C)C)o2)c(O)c1 was read as TDP-43 rescue 16µM*.
COC(=O)c1ccc(NC(=O)Cn2cnc3c2c(=O)n(C)c(=O)n3C)cc1 was read as TDP-43 rescue inactive.
`COc1ccc(Br)cc1C(=O)NC(=S)Nc1ccc2[nH]c(=O)[nH]c2c1` gave TDP-43 rescue inactive.
For O=C(NCC1CCN(C(=O)c2cccc([N+](=O)[O-])c2)CC1)c1cccc([N+](=O)[O-])c1 the results were TDP-43 rescue inactive.
For Cc1cccc(N2CCN(C(=O)c3ccc4c(c3)N(Cc3ccccc3)C(=O)c3ccccc3S4(=O)=O)CC2C)c1 (centres undefined) the results were TDP-43 rescue inactive.
For CC(=O)N1c2ccc3ccccc3c2C(C)CC12CCCCC2 (centres undefined) the results were TDP-43 rescue 14µM*.
COC(=O)c1cc(OC)c(OC)cc1NC(=O)c1ccc(Br)o1 was read as TDP-43 rescue inactive.
`NC(=O)c1cc(C(=O)c2cccc(Cl)c2Cl)c[nH]1` gave TDP-43 rescue inactive.
Screening S=C(Nc1ccc(Cl)cc1)c1nc2ccccc2[nH]1 returned TDP-43 rescue 10µM*.
`COc1ccccc1N1CCN(C(=O)c2ccc3c(c2)N(Cc2ccccc2)C(=O)c2ccccc2S3(=O)=O)CC1` gave TDP-43 rescue inactive.
Screening O=C(Nc1cc(-c2nc3ccccc3o2)ccc1Cl)c1ccc(Br)o1 returned TDP-43 rescue inactive.
CC(C1CC2CCC1C2)N1CC(O)=C(c2nc3ccccc3[nH]2)C1=N (centres undefined) was read as TDP-43 rescue inactive.
